Assay outcomes deposited in PubChem by several laboratories.
PABP FP inh: PABP poly(A) RNA binding inhibitors, primary screen, biochemical, fluorescence polarization, uHTS; AID 2014, 2009; 290,000 tested, 1% active; inhibition, % at 35 µM; Polyadenylate-binding protein 1 (Homo sapiens), P11940;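 further: calls also rest on retests at 20 µM and on dose response follow-up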
eIF4E 4G PPI: eIF4E–eIF4G protein interaction inhibitors, primary screen, biochemical, uHTS, TR-FRET, eIF4GI fragment; TR-FRET eIF4E-eIF4GI(517-606) binding, 2 h; inhibition, % at 21.7 µM; 220,000 tested, 0.37% active; AID 782, 2007;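 active means inhibition above about 30%, limit read from the data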;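 further: 0% = full FRET control wells and 100% = background wells lacking eIF4GI fragment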
eIF4H FP inh: human eIF4H binding inhibitors, primary screen, translation initiation inhibitor project, biochemical, uHTS, fluorescence polarization; eIF4H fluorescence polarization binding assay; 290,000 tested, 0.94% active; AID 2012, 2009; Eukaryotic translation initiation factor 4H (Homo sapiens), Q15056; inhibition, % at 35 µM;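 further: calls also rest on retests at 20 µM and on dose response follow-up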
PfM18AAP inh: PfM18AAP inhibitors, malaria aminopeptidase, primary screen, biochemical, QFRET, recombinant enzyme. M18 aspartyl aminopeptidase (Plasmodium falciparum 3D7). H-Glu-NHMec fluorogenic cleavage. inhibition, % at 7.35 µM. 290,000 tested, 1.2% active;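 active means inhibition above the campaign mean inhibition over all tested compounds plus 3 SD, cut at about 28% in these data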;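 further: 0% = plate median of test compound wells and 100% = 2 mM ZnCl2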
PERK inhibitor: block of dimerizer-induced PERK translation repression, primary screen, PERK inhibitor project, CHO PERK-DD cells, SEAP luminescence, HTS; 220,000 tested, 0.17% active; Eukaryotic translation initiation factor 2-alpha kinase 3 (Homo sapiens), Q9NZJ5; inhibition, % at 5.6 µM; CHO PERK-DD fusion, SEAP luminescence translation reporter;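 active means inhibition above the mean inhibition of all tested compounds plus 3 SD, set separately per screening campaign, cut at about 2.9% in these data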;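 further: PERK kinase domain activated by AP20187 dimerizer at 100 nM; 0% = DMSO with dimerizer and 100% = rapamycin at 8.4 µM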
PABP1 MLLE inh: inhibitors of PABP1 MLLE–PAM2 peptide binding, primary screen, biochemical, fluorescence polarization, FITC-PAM2, GST-MLLE; Polyadenylate-binding protein 1 (Homo sapiens), P11940; 360,000 tested, 0.36% active; inhibition, % at 20 µM; AID 588489, 2011; in the data active means inhibition above about 35%, passing the limit was not always enough;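 further: plate controls were DMSO wells with GST-MLLE for no effect and wells lacking GST-MLLE protein for full effect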
The depositor's hits bear a star; ? = inconclusive; . = not tested or not shown; + = active, no number; [ ] = another dose, or the depositor's remark. The list is not random: actives were taken first. Their share in the collection is about 2.4%. Unless noted, how the calls were made is not given here.

SMILES	PABP FP inh	eIF4E 4G PPI	eIF4H FP inh	PfM18AAP inh	PERK inhibitor	PABP1 MLLE inh
CC(C)CSC1=NSC2=NC(=O)/C(=C\c3cccs3)C(=N)N12	8	1	51*	-5	-1	-26
O=C(CCC(=O)c1cccs1)Nc1ccc(F)c(F)c1F	4	-13	8	17	1	-12
COc1ccc(C(=O)NC(=S)Nc2ccc3c4c(cccc24)CC3)cc1OC	64*	10	12*	-5	1	12
CN1C(=O)c2cccc(NCCCCCCN3C(=O)c4ccccc4C3=O)c2C1=O	22	-1	23	-9	1	1
C/C(=N\NC(=O)c1ccc(N2CCCC2=O)cc1)c1ccc(O)cc1O	4	.	7	28*	.	-3
CCOC(=O)CSc1nc2ccsc2c(=O)[nH]1	58*	-2	86	-5	-1	-11
O=C(Nc1ccc(F)cc1F)c1noc2c1CCC2	45*	16	85*	-2	1	14
Cc1oc(/N=C/c2ccc(O)cc2O)c(C#N)c1C	-7	1	?	9	0	32
O=C1NN(c2ccc(F)cc2)C(=O)/C1=C\C=C\c1ccco1	+	3	88*	-1	1	0
CCSC1(SCC)N=C(N)C2(C#N)C(c3ccccc3)NC3=C(CCC3)C12C#N (centres undefined)	75*	-28	72*	-21	1	2
CCOC(=O)CC(NS(=O)(=O)c1ccc2[nH]cc(C(=O)O)c(=O)c2c1)c1ccc(OCC)c(OC)c1 (centres undefined)	41*	.	79*	1	.	-4
CCOc1cc(/C=C2/C(=O)ON=C2C)ccc1OCc1ccccc1	8.1*	1	?	10	0	.
CC(OC(=O)c1nsc(Cl)c1Cl)C(=O)NC(C)(C)C (centres undefined)	-12	1	-1	-1	0	9
NS(=O)(=O)c1cc2c(cc1Cl)NC(C1C[C@H]3C=C[C@@H]1C3)NS2(=O)=O (some centres undefined)	11	2	-2	3	2	-5
Cn1c(Cn2c3ccccc3c3ccccc32)n[nH]c1=S	0	-1	8	24	1	-35
N/C(=N\OC(=O)Cc1ccc(-c2ccccc2)cc1)c1ccccn1	7	-8	-14	-5	0	2
COC(=O)c1cc2ccc(OC)cc2c2cc(OC)c(OC)cc12	.	.	.	.	.	6
CC(=O)Nc1ccc(OCc2cn(CC(=O)c3ccc(O)cc3)nn2)cc1	.	.	.	.	.	3
CC(=O)/C(=N\Nc1ccccc1)Sc1cccc2cccnc12	4	5	-4	31*	0	-1
Nn1c(-c2ccco2)n[nH]c1=S	-1	8	3	29*	0	-1
Cc1ccc(S(=O)(=O)NCC(=O)OCC(=O)N(CCC#N)c2ccccc2)cc1	.	.	.	.	.	5
Cc1cccc(C)c1NC(=O)c1cc(-c2ccccn2)nc2ccccc12	54	2	+	-13	0	-7
Cc1cc(-c2n[nH]c(=S)n2/N=C/C=C/c2ccco2)n[nH]1	65*	2	93*	18	1	-22
CC(=O)Nc1ccc(N2CCc3c(C)c(C#N)c4nc5ccccc5n4c32)cc1	-6	17	?	2	1	.
COc1ccccc1NCCC(=O)OCC(=O)NCc1ccco1	45*	9	96*	5	2	-4
SMILES	PABP FP inh	eIF4E 4G PPI	eIF4H FP inh	PfM18AAP inh	PERK inhibitor	PABP1 MLLE inh
O=C1CCCC2=C1C(c1ccc(O)c(O)c1)Nc1ccc3ccccc3c12 (centres undefined)	.	.	.	.	.	-14
O=C1CNC(=S)N1CCc1ccc(O)c(O)c1	4	-2	-4	69*	1	7
CN(C)CCN1C(=O)c2cccc3cc([N+](=O)[O-])cc(c23)C1=O	.	.	.	.	.	81*
CCOC(=O)c1c(N)sc2c1CCSC2	118*	-6	111*	11	-1	-15
COc1cc(/C=N/NC(=O)c2cc(O)cc(O)c2)ccc1OC(=O)c1ccccc1	94*	.	81*	9	.	-5
CC(=O)Nc1ccc(C(=O)OCC(=O)N(C)C2CCCCC2)cc1	78	1	+	-10	-1	2
O=C(Sc1cccc2cccnc12)c1ccccc1Br	5	.	-6	14	.	37*
O=S(=O)(c1ccc(SCCOc2ccc(F)cc2)nc1)N1CCCC1	.	.	.	.	.	30
Cc1noc(C)c1C(=O)N1CCC1(C)C(=O)NS(=O)(=O)c1ccccc1Cl (centres undefined)	.	.	.	.	.	-8
Cc1nc([N+](=O)[O-])cn1CCC#N	5	5	-3	-4	3.6*	-5
O=C(NC1=NCCS1)c1ccccc1	0	.	-11	1	.	3
CCOC(=O)N1CCN(S(=O)(=O)CCNC(=O)c2ccc(F)cc2)CC1	.	.	.	.	.	4
O=C1N=c2ccccc2=C1c1sc(=S)n(NC(=O)c2cccc(O)c2)c1O	11	3	-8	-9	0	31
O=C(O)Cc1csc(-c2ccccc2)n1	53	2	7.1*	-2	2	3
CCOc1ccc(C(=O)COC(=O)c2nc3nccc(C)n3n2)cc1	.	.	.	.	.	-6
Cc1ccc(S(=O)(=O)/N=C2/C=C(C3C(=O)CC(C)(C)CC3=O)C(=O)c3ccccc32)cc1	24	10	6	-1	-1	44*
CSc1nnc(-c2ccco2)c(-c2ccco2)n1	94*	23	97*	12	0	26
COc1ccc(C(=O)NCCS(=O)(=O)N2CCCCCC2)cc1	.	.	.	.	.	0
CCOc1ccc(NC(=O)CN(C)Cc2cc(=O)n3c(-c4ccccc4)csc3n2)cc1OCC	-10	7	35	-9	-1	-32
COC(=O)c1ccc(NC(=O)CN2C(=O)CNC2=O)cc1	16	6	3	-9	0	-11
O=[N+]([O-])c1ccc(NN=Cc2cccc3ccccc23)cc1	.	.	.	.	.	-118
Cc1ccc(NC(=O)CCSc2nnc(C)s2)cc1	45	8	-1	0	2.9*	-23
CC1(NC(=O)CC(c2ccccc2)(c2ccccc2)c2ccccc2)CCN(CCCc2ccccc2)C1=O (centres undefined)	.	.	.	.	.	0
Cc1c(C(=O)c2ccc(F)cc2F)c2ccccn2c1CCc1ccccn1	.	.	.	.	.	2
CCOC(=O)C(C)n1ncn2cccc2c1=O (centres undefined)	-1	43*[fluorescence artefact?]	1	-8	0	-7
CCN(CC)c1ccc2cc(C(=O)Nc3ccccn3)c(=O)oc2c1	118*	-4	122*	-4	1	16
O=C(NC1=NCCS1)c1cccs1	28	1	2	1	2	44*
